Bioassay records as filed in PubChem.
In the library only some 1.6% were active in any assay of this set; here they are far more common.
PERK inhibitor: block of dimerizer-induced PERK translation repression, primary screen, PERK inhibitor project, CHO PERK-DD cells, SEAP luminescence, HTS. CHO PERK-DD fusion, SEAP luminescence translation reporter. Eukaryotic translation initiation factor 2-alpha kinase 3 (Homo sapiens), Q9NZJ5. actives 0.17% (n = 220,000). inhibition, % at 5.6 µM;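 active = inhibition above the mean inhibition of all tested compounds plus 3 SD, set separately per screening campaign, cut at about 2.9% in these data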;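 note: PERK kinase domain activated by AP20187 dimerizer at 100 nM; 0% = DMSO with dimerizer and 100% = rapamycin at 8.4 µM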
Rce1 inh: yeast Rce1p protease inhibitors, primary screen, biochemical, fluorescence, cell-free homogeneous; CAAX prenyl protease 2 (Saccharomyces cerevisiae (strain ATCC 204508 / S288c)), Q03530; yeast membranes, quenched prenylated peptide cleavage fluorescence; calls only; actives 0.27% (n = 290,000);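 active = fall in fluorescence gain of 50% or more versus controls, with final raw signal at or below 3038400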;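 note: plate controls were neutral control wells for no effect and wells lacking membranes for full effect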
Target sequence (Q03530 whole entry, looked up): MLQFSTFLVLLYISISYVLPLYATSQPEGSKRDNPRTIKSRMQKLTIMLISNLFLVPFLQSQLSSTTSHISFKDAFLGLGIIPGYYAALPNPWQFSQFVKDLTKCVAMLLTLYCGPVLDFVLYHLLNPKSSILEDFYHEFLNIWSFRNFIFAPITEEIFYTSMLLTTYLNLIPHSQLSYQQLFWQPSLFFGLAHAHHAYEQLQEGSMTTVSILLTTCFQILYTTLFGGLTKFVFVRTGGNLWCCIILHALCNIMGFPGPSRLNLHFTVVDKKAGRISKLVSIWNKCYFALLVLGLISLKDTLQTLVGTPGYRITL
Yeast superoxide: reduction of superoxide in aged yeast, primary screen, HTS; S. cerevisiae aged cells, superoxide DHE fluorescence; stronger effect = lower value; superoxide response (% of plate mean), % at 10 µM; actives 0.18% (n = 330,000);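 active = superoxide response under a set limit, about three screen SD below normal, cut at about 65% in these data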;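 note: yeast aged for seven days with compound at 30 °C before DHE staining; 100% = average MFI of all compound-treated wells on the plate with controls excluded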
NALP3 yeast inh: NALP3 inflammasome inhibitors in reconstituted yeast, primary screen, luminescence, uHTS. Yeast reconstituted NLRP3/ASC/caspase-1, beta-gal luminescence, 24 h. inhibition, % at 10 µM. actives 0.39% (n = 330,000);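 active = inhibition of 50% or more; inactive = inhibition below 50%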;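 note: plate controls were induced DMSO wells for no effect and uninduced yeast grown without galactose for full effect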
V-ATPase pH: regulators of yeast V-ATPase proton pumping, primary screen, pHLuorin cytosolic pH fluorescence | AID 504577, 2011 | response, % at 10 µM | actives 0.37% (n = 350,000) | S. cerevisiae; in the data active = response mostly above about 7.3%, no sharp cut-off; inactive = mostly below about 5.4%; note: actives read high
NALP1 inh: NALP1 inflammasome inhibitors in reconstituted yeast, colorimetric, S. cerevisiae, triplicate retest. S. cerevisiae NALP1/ASC/caspase-1 growth, X-gal OD620, 72 h. inhibition, % at 10 µM. actives 0.61% (n = 280,000); in the data active = inhibition mostly above about 24%, no sharp cut-off; inactive = mostly below about 32%
Starred values were filed as active, the others as inactive; i = inactive; nt = no result given; + = active, no number.

SMILES	PERK inhibitor	Rce1 inh	Yeast superoxide	NALP3 yeast inh	V-ATPase pH	NALP1 inh
COc1ccc(OC)c(-c2c3cc(O)c(=O)cc-3oc3cc(O)c(O)cc23)c1	0	nt	105	nt	-4	15
CC(=O)c1nc2ccccc2n1S(=O)(=O)c1ccc(C)cc1	-1	i	95	-13	-2	28*
COc1cc2c(c(OC)c1OC)-c1ccc(NCc3ccccc3)c(=O)cc1C(NC(C)=O)CC2 (stereo unspecified)	nt	nt	nt	nt	-1	nt
COc1ccc(C2=NN(C(=O)CCC(=O)O)C(c3cccs3)C2)cc1 (stereo unspecified)	0	+	107	4	-3	15
COc1ccc([N+](=O)[O-])cc1N(CC(=O)N1CCOCC1)S(C)(=O)=O	0	i	100	8	-2	42*
OC(c1ccccc1)C(NCc1ccccc1)c1ccccc1 (stereo unspecified)	nt	nt	nt	nt	-1	nt
COc1ccc(CNC(=O)CNC(C)c2ccc(F)cc2)cc1 (stereo unspecified)	nt	i	106	24	2	9
CCCCn1c(=O)c(-c2ccccc2)c(O)c2ccccc21	1	+	104	20	-4	4
COc1ccc(C#CC2=CC(=O)CC(C)(C)C2)cc1	nt	nt	nt	nt	1	nt
COc1ccc(C(=O)c2c(-c3ccc(OC)cc3)oc3ccccc23)cc1	nt	nt	93	19	1	nt
O=C(O)Cn1nc(-c2ccc(F)cc2)oc1=O	0	i	85	-13	-1	0
CC(=O)c1c(C(C)=O)c(C)n(Cc2ccccc2)c1C	0	i	96	27	4	-6
COC(C[C@H](O)C[C@H](O)[C@@H](C)OCc1ccccc1)OC	nt	+	nt	15	4	nt
O=C(Nc1cc(Cl)cc2c1-c1ccc(Cl)cc1C2O)C(Cl)Cl (stereo unspecified)	nt	nt	nt	nt	-6	nt
O=C(NC1CC1)c1ccc2c(c1)N(Cc1ccccc1)CCS2	nt	+	104	27	-2	10
COc1cccc(C(=O)c2ccccc2NC(C)=O)c1	nt	nt	nt	nt	2	nt
CCN(CC)CCN1C(=O)/C(=C\c2ccc(Cl)c([N+](=O)[O-])c2)SC1=Nc1ccc(OC)cc1	nt	i	104	39	3	44*
COc1ccc(CNC(=O)O[C@]23C[C@H]4C(=O)N(c5ccccc5)C(=O)[C@H]4C[C@@]2(O)CN(S(=O)(=O)c2ccc(C)cc2)C3)cc1OC	nt	nt	nt	nt	2	nt
CCOC(=O)[C@@H]1[C@H]2COc3ccc(Br)cc3[C@@H]2N2C(=O)N(c3cccc(Cl)c3)C(=O)[C@]12C	nt	+	102	3	-1	nt
Cc1cccc(N2CCc3c2nc2ccc(Br)cc2c3N)c1	0	+	103	37	3	10
CCOC(=O)Cn1c(C)[n+](CC(=O)c2ccccc2)c2ccccc21	-1	i	65*	12	-3	8
CCCN1CCN(CCCNC(=O)c2cc3c(=O)[nH]c4ccccc4c3s2)CC1	0	i	109	16	2	25*
CCc1ccc(NC(=O)c2cnn(-c3ccccc3)c2C2CCNCC2)cc1	0	i	97	-1	-1	-15
COc1ccc2c(c1)OC13CCCCC1C2C(C(=O)c1ccccc1)C(=O)N3 (stereo unspecified)	0	i	106	8	20*	-43
CCc1ccc(NSc2ccccc2[N+](=O)[O-])cc1	3.2*	i	87	27	-9	36
SMILES	PERK inhibitor	Rce1 inh	Yeast superoxide	NALP3 yeast inh	V-ATPase pH	NALP1 inh
Clc1ccccc1-c1nn2c(COc3ccccc3)nnc2s1	0	i	109	21	0	40*
Cc1cc(C)c(S(=O)(=O)Nc2cc(SCC(=O)O)c(O)c3ccccc23)cc1C	1	i	167	nt	nt	49*
C=C(C(=O)Oc1ccccc1C(C)(C)C)c1ccccc1	nt	nt	72	24	nt	nt
CC(=O)Nc1ccc2nc(NC(=O)c3cccs3)sc2c1	1	i	90	-1	-3	nt
COc1ccc(-n2cccc2/C=C/[N+](=O)[O-])cc1	1	i	97	7	6	114*
O=C1C=CC(=O)N1CCNc1ncc(C(F)(F)F)cc1Cl	-1	i	nt	-46	13*	55*
CN(C)C(=O)N1CCc2ccc([N+](=O)[O-])cc21	nt	nt	nt	nt	5	nt
COc1cc(N2CCCC2)c(OC)cc1/C=C(/C#N)c1cccc(F)c1	0	i	133	nt	-2	44*
Cc1ccc(Nc2cc(=O)n(C)c(=O)[nH]2)cc1C	nt	nt	nt	nt	-1	nt
Nc1c(N(CCCO)C(=O)CCCN2C(=O)c3cccc4cccc(c34)C2=O)c(=O)[nH]c(=O)n1Cc1ccccc1	nt	nt	nt	nt	-1	nt
O=S(=O)(c1ccccc1)c1cnn2c(C(F)(F)F)cc(-c3ccc(F)cc3)nc12	1	+	105	-16	-2	16
O=C(NCCc1cn2ccsc2n1)C1CCCCC1	-1	i	104	9	3	nt
COc1cc(-c2c(C#N)c(N)nc3c2c(C)nn3-c2ccc(C)c(C)c2)cc(OC)c1OC	-1	+	83	-1	3	1
O=C(Nc1c(C(=O)Nc2cccc(F)c2)oc2ccccc12)c1ccc2c(c1)OCO2	1	i	74	10	-5	18
COC(=O)Nc1nnc(-c2ccncc2)s1	1	+	101	11	-4	-4
COc1ccccc1C1=NN(C2=NN=C(N)Cc3ncnn32)C(O)(C(F)(F)F)C1 (stereo unspecified)	0	+	95	7	-2	-32
CC(=O)C1=C(C)OC(N)=C(C#N)C1c1cccc2ccccc12 (stereo unspecified)	1	i	94	6	4	-5
O=C(Nc1ccc(Cl)cc1)c1ccc2c(=O)n3c(nc2c1)CCCCC3	nt	i	84	28	0	-8
Cc1ccc(S(=O)(=O)N(C(=O)c2ccncc2)c2ccc(OC(=O)c3ccncc3)c3ccccc23)cc1	1	i	119	4	1	48*
CC1(C)Cc2c(sc3nc(N/N=C/c4ccccc4)[nH]c(=O)c23)CO1	1	i	94	11	-1	17
Cc1cccc(N=C2N=C(N)c3ccccc32)c1	1	i	99	7	0	-14
O=[N+]([O-])c1cc(CN2CCN(c3ccccc3)CC2)c(O)c2ncccc12	-2	i	124	15	6.6*	-10
O=C(Nc1ccccc1)Nc1nnc(-c2ccccc2)o1	0	i	127	14	-3	25*
CC(C)(C)c1cc(C(=O)N2CCc3ccccc3C2)ccn1	nt	i	94	3	-3	7
CCOC(=O)C1=C(Nc2ccccc2)OCC1=O	1	i	106	15	2	17
COc1ccc(CCn2c(-c3ccc(C(C)(C)C)cc3)n[nH]c2=S)cc1OC	0	nt	85	42	0	-1
CCOC(=O)c1ccc(S(=O)(=O)NNc2ccc(C(F)(F)F)cn2)cc1	nt	nt	115	6	3	nt
